The results in this text go back to PubChem BioAssay (NCATS).

Records with an inconclusive call do not appear. Calls of active or inactive are those of the source. Unless noted, calls come from the whole dose curve; as a rule, active = well fitted curve in the direction sought with a large enough effect; inconclusive = small, poorly fitted or top-dose-only effect, or another doubt; inactive = no such curve, though single readings can be large; an effect the other way counts as inactive or inconclusive.

The nature of assay [1]: qHTS profiling for inhibitors of Plasmodium falciparum proliferation (AID 504749).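 Note: 0% = DMSO vehicle and full inhibition = artemisinin control; nearly all actives have a fitted effect of over 60% in size.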 The settings on record: P. falciparum in erythrocytes, SYBR Green DNA, 72 h, at 28.7 µM (top of the series). In short, it runs like this:
(§1)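 P. falciparum-infected erythrocytes (0.3% parasitemia, 2.5% hematocrit final) were exposed to compounds for 72 h at 37 C in 5% CO2, then lysed with SYBR Green buffer overnight at room temperature; parasite DNA fluorescence was normalized to artemisinin and DMSO controls.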
(Quantitative high-throughput screening tests each substance at several concentrations.)

A further assay has as its system 3D7. The description is as above. The settings on record: P. falciparum in erythrocytes, SYBR Green DNA, 72 h; series mostly up to 28.7 µM. In short, it runs like this: as §1
Another assay concerns 7G8. The description is as above. The following applies: P. falciparum in erythrocytes, SYBR Green DNA, 72 h; series mostly up to 28.7 µM. In outline: as §1
In another assay the test system is AA1029. The assay is described as above. The following applies: P. falciparum in erythrocytes, SYBR Green DNA, 72 h; series mostly up to 28.7 µM. In short, it runs like this:
as §1

For another assay, the system named is AS120. The assay is described as above. The following applies: P. falciparum in erythrocytes, SYBR Green DNA, 72 h; series mostly up to 28.7 µM. In outline: as §1
The test system of a further assay is ATS189. The description is as above. The following applies: P. falciparum in erythrocytes, SYBR Green DNA, 72 h; series mostly up to 28.7 µM. In short, it runs like this: as §1
A further assay concerns ATS95. The description is as above. The following applies: P. falciparum in erythrocytes, SYBR Green DNA, 72 h; series mostly up to 28.7 µM. In outline: as §1
Another assay relates to C2A. Described as above. The settings on record: P. falciparum in erythrocytes, SYBR Green DNA, 72 h; series mostly up to 28.7 µM. In short, it runs like this: as §1
Assay [2] is described as follows: KB-3-1 P-gp reporter qHTS against the NCATS DSHEA and TCM libraries (AID 1919975). Note: 0% is about no effect. In short, it runs like this:
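CellTiter-Glo luminescence viability readout; KB-3-1 parental cells, 500/well, attached ~4 h, then compound for ~72 h, 37C, 5% CO2. Bortezomib intraplate control.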

Assay [3] can be described thus: qHTS Counterscreen for compound interference against the NCATS DSHEA and TCM libraries (AID 1919978).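 Note: compounds preincubated with 1 µM D-luciferin or buffer before detection reagent; % of control where 0% means no effect.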 The settings on record: firefly luciferase detection reagent interference, luminescence. In outline: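 Luminescence counterscreen for detection-kit interference: compounds at 19.5 nM–39.8 uM final, 15 min RT with 1 uM D-luciferin or buffer only; detection reagent added, 30 min RT, then read.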

Assay [4] can be described thus: Dual reporter qHTS for agonist of Pregnane X Receptor (hPXR) against the NCATS DSHEA and TCM libraries: Fluorescence readout (AID 1920058). Note: 0% is about no effect. In outline:
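Measures viability of the PXR reporter HepG2 line by protease-substrate fluorescence (405/540 nm), taken 1 h after CellTiter-Fluor addition. Substances are tested as concentration series over a ~24 h exposure, with rifampicin as agonist control.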

In assay [5] the target is Nuclear receptor subfamily 1 group I member 2 (Homo sapiens) (UniProt O75469). As to the kind of experiment: Dual reporter qHTS for agonist of Pregnane X Receptor (hPXR) against the NCATS DSHEA and TCM libraries: Luminescence readout (AID 1920059). Note: 0% is about no effect. In short, it runs like this: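 hPXR-LucHepG2 cells in phenol red-free DMEM with 5% charcoal-stripped FBS, 2000 cells/well, attached 5 h, then exposed 24 h at 37C to compounds; rifampicin as positive agonist control (2.8 nM–92 uM). Luciferase luminescence read.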

For assay [6] the target is unchanged. Description: Dual reporter qHTS for antagonist of Pregnane X Receptor (hPXR) against the NCATS DSHEA and TCM libraries: Luminescence Readout (AID 1920060). Note: 0% is about no effect. In outline: (§2)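 Rifampicin-stimulated (2 uM final) hPXR-luciferase HepG2 cells were treated for 24 h with DSNP/TCM substances. Viability came from CellTiter-Fluor fluorescence, reporter activity from ONE-Glo luminescence.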

Assay [7] in a line: Dual reporter qHTS for antagonist of Pregnane X Receptor (hPXR) against the NCATS DSHEA and TCM libraries: Fluorescence Readout (AID 1920061). Note: 0% is about no effect. In outline: as §2
Assay [8] can be described thus: qHTS drug screen for cell cycle checkpoint inhibitors in PARPi-resistant BRCA-mutant ovarian cancer cell lines. (AID 1963452; calls by dose curve). The following applies: PEO1/OlaR viability, CellTiter-Glo luminescence, 96 h, stronger effect = lower value. In outline: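 PEO1, PEO4 and PEO1/OlaR ovarian cancer cells, 600 per well, exposed 96 h at 37C to a dilution series. Viability read by CellTiter-Glo luminescence, normalized to DMSO and empty wells; activity summarized as Z-AUC.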

The target of assay [9] is Cytochrome P450 3A4 (Homo sapiens) (UniProt P08684). Description: qHTS for inhibitors of CYP3A4 against the NCATS DSHEA and TCM libraries (AID 1919971).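 Note: % is set by controls: 0 for no effect and ±100 for the full control effect; inhibition lowers luminescence from luciferin made by CYP3A4.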 In short, it runs like this: (§3)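 Light output from converted D-luciferin reports remaining CYP activity. Compounds preincubate with enzyme and substrate for 15 min; NADPH regeneration (1x final) runs the reaction for 30-45 min.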

Assay [10] deals with Cytochrome P450 2D6 (Homo sapiens) (UniProt P10635). As to the kind of experiment: qHTS for inhibitors of CYP2D6 against the NCATS DSHEA and TCM libraries (AID 1919972). Note: % is set by controls: 0 for no effect and ±100 for the full control effect. In short, it runs like this: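 Steps: enzyme plus luciferin substrate dispensed; test substances pinned; 15 min RT; 1x NADPH regenerating solution added, 30–45 min RT protected from light; detection reagent, 30 min RT; luminescence measured. Minus-enzyme wells as background.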

Assay [11] addresses Cytochrome P450 2C19 (Homo sapiens) (UniProt P33261). As to the kind of experiment: qHTS for inhibitors of CYP2C19 against the NCATS DSHEA and TCM libraries (AID 1919974).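 Note: luminescence from luciferin released by CYP2C19 oxidation of a pro-luciferin substrate; potency is the fitted concentration of half-maximal effect.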 The following applies: CYP2C19 enzyme inhibition, luminescence qHTS. In short, it runs like this: as §3

Nuclear receptor subfamily 1 group I member 2 (Homo sapiens), sequence (O75469 whole entry, looked up): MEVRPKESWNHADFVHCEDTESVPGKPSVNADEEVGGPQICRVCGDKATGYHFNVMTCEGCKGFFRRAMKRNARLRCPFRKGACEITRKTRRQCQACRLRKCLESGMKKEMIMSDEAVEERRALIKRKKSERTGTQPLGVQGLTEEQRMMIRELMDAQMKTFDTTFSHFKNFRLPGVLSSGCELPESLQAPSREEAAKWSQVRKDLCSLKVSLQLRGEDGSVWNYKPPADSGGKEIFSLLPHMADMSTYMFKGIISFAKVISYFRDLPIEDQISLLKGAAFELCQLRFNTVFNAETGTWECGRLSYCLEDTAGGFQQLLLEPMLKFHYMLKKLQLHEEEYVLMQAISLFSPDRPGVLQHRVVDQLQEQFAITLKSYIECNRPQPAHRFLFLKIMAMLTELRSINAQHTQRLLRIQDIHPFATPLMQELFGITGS
Cytochrome P450 2D6 (Homo sapiens), sequence (P10635 whole entry, looked up): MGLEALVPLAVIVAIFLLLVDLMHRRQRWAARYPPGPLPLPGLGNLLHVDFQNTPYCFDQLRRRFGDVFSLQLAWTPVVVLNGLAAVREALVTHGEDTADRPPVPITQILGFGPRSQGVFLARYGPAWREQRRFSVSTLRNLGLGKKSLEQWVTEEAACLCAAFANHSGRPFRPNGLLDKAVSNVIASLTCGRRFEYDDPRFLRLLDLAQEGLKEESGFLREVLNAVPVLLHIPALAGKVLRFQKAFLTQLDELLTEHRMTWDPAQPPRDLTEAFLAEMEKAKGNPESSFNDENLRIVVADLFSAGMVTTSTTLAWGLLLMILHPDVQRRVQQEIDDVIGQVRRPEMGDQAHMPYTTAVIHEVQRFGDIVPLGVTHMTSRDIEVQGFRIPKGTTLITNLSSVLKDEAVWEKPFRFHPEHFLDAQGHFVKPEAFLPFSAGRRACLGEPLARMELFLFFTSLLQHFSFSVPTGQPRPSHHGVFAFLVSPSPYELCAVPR
Cytochrome P450 2C19 (Homo sapiens), sequence (P33261 whole entry, looked up): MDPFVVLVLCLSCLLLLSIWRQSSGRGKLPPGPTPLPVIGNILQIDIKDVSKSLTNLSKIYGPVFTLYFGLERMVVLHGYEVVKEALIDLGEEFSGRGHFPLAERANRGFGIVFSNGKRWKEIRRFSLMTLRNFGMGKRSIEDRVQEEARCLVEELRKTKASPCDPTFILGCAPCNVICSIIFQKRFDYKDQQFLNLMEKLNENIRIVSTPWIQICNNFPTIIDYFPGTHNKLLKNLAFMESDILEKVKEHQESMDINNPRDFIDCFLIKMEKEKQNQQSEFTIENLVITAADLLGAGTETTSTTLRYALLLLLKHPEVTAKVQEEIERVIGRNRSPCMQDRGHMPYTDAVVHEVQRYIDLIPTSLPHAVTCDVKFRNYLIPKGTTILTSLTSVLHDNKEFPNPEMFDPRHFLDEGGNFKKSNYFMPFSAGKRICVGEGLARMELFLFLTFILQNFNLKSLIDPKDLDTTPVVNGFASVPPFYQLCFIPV
Cytochrome P450 3A4 (Homo sapiens), sequence (P08684 whole entry, looked up): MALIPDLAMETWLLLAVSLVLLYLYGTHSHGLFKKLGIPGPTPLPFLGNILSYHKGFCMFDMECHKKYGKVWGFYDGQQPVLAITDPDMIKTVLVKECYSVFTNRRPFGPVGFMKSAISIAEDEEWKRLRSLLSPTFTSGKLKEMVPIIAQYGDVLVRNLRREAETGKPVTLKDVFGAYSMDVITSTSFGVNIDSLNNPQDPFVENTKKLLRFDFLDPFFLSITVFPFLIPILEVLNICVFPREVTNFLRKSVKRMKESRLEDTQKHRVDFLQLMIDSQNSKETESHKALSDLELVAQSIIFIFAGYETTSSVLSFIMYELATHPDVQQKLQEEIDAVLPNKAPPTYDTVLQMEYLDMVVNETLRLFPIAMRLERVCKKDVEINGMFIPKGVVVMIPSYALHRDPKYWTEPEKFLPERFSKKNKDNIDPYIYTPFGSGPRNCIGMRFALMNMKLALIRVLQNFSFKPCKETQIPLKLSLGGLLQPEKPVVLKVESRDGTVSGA

Turning to `O=C(/C=C/c1ccccc1)NCCO`, the activity, negative = inhibition in assay [1] (parasite line A) was 4.35% (inactive); in [1] (parasite line B), -2.74% (inactive). Also, the Potency entry in the assay with 3D7, in the assay on 7G8, in the assay with AA1029, in the assay with AS120, with ATS189 and in the assay with ATS95 was “inactive” each time. In addition, the Potency result in the assay with C2A was “inactive”.

Take `O=C(OCc1ccccc1)c1ccccc1`: the activity, negative = inhibition in [1] (parasite line A) was -9.71% (inactive); in assay [1] (parasite line B), -8.05% (inactive). Besides, the Potency entry in the assay with 3D7, with 7G8, with AA1029, with AS120, with ATS189 and in the assay on ATS95 was “inactive” throughout. Besides, the Potency result in the assay with C2A is “inactive”.

For `CCCCCCCCCCCCCCCCCC(=O)O`, the molecule was called inactive in assay [2], in assay [4], in assay [5], in assay [6] and in [7]. Further, in assay [3], the max response was 4.77% (inactive). For the same molecule, the results for the activity, negative = inhibition in assay [1] (parasite line A) and in assay [1] (parasite line B) were -10.1% (inactive) and -2.97% (inactive), respectively. Further, the Potency result in the assay on 3D7, in the assay on 7G8, in the assay with AA1029, in the assay on AS120, in the assay on ATS189 and in the assay with ATS95 was “inactive” each time. For the same molecule, in the assay with C2A, the Potency result is “inactive”.

`O=C(O)c1ccccc1Nc1cccc(C(F)(F)F)c1`: the activity, negative = inhibition in assay [1] (parasite line A) is -6.43% (inactive); in assay [1] (parasite line B) it was 10.3% (inactive). The Potency result with 3D7, in the assay on 7G8, with AA1029, in the assay on AS120, with ATS189 and with ATS95 was “inactive” throughout. Besides, the Potency result in the assay on C2A is “inactive”.

On to `O=C1NC(=O)/C(=C/c2ccc3nccnc3c2)S1`, for which the figures for the Z-AUC in assay [8], in assay [8] (measured here: PEO1 parental Z-AUC) and in assay [8] (measured here: PEO4 Z-AUC) were 1.93 (inactive), 0.559 and 0.611, respectively.

As to `Cc1ccccc1CNc1ncnc2c1ncn2C1OC(CO)C(O)C1O` (stereo not given), the activity, negative = inhibition in assay [1] (parasite line A) was 17.8% (inactive); in assay [1] (parasite line B), -2% (inactive). In addition, the Potency result with 3D7, with 7G8, with AA1029, in the assay with AS120, with ATS189 and with ATS95 was “inactive” each time. Moreover, in the assay with C2A, the Potency entry is “inactive”.

Turning to `Nc1c(CC(=O)O)cccc1C(=O)c1ccc(Br)cc1`, the values for the activity, negative = inhibition in assay [1] (parasite line A) and in assay [1] (parasite line B) were 12.5% (inactive) and 11.2% (inactive), respectively. For the same molecule, the Potency result in the assay with 3D7, in the assay with 7G8, in the assay with AA1029, in the assay with AS120, with ATS189 and in the assay with ATS95 was “inactive” each time. The Potency result in the assay with C2A is “inactive”.

As for `C[S+](CC[C@H](N)C(=O)O)C[C@H]1O[C@@H](n2cnc3c(N)ncnc32)[C@H](O)[C@@H]1O` (stereo not given in full), the outcome in [9], in assay [10], in [2], in assay [4], in assay [6] and in [7] was inactive. Also, in assay [11], the Potency is 3.98 µM (active). Besides, the max response in assay [3] is -4.63% (inactive). For the same molecule, the Potency entry in the assay with 3D7, in the assay on 7G8, in the assay with AS120 and in the assay on C2A was “inactive” throughout.
